# Experimental data published in PubChem BioAssay (NCI).
# Values joined by “and” are separate entries in the source; they are usually repeats but may differ in a detail not shown here. Identical values can stand only once. The panel holds about 83,000 compounds, 20% with a hit somewhere; the sample as a whole holds those more often.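 48-hour exposure, single concentration, 96-well plates; percent growth endpoint where 0 means no net growth. Active: below 10.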 Active and inactive are the calls of the source.
# Tested on: MDA-MB-468 breast
# Experiment: NCI-60 one-dose screen, 48 h (100 = growth as untreated, 0 = no growth, -100 = all killed)
# Conditions: 10 µM unless noted
row,Compound,growth
1,COc1cc2c(-c3cc4c(cc3CNCCc3ccc5c(c3)OCO5)OCO4)cccc2c(OC)c1O,-8.75% (active)
2,CC(C)=CCC/C(C)=C/CC/C(C)=C/CC/C(C)=C/CSC[C@H](NC(=O)CCCCCN1CCN(C)CC1)C(=O)NC1CCCCC1,79.2% (inactive)
3,CCCCCN1C(=O)/C(=c2\sc3n(c2=O)C2C(NN=3)N(CC)C(=O)N2CC)c2cccc(C)c21 (stereo not given),34.5% (inactive)
4,COc1ccc(-c2nc3c(c(-c4ccccc4)nn3-c3ccccc3)c(-c3ccc(N4CCN(C)CC4)cc3)c2C#N)cc1,79.2% (inactive)
5,CN(C)c1ncc(/C=C2\SC(=S)N(Cc3ccccc3Cl)C2=O)s1,95.6% (inactive)
6,CC(C)C1=NOC(=O)C1=Cc1cn(-c2ccccc2)nc1-c1ccc(Br)cc1,92.2% (inactive)
7,COc1cc(Cl)cc(-c2nn(-c3cccc(NC(=O)Nc4cc(C(F)(F)F)cc(C(F)(F)F)c4)c3)cc2-c2ccncc2)c1,-2.95% (active)
8,Nc1c(C(=O)Nc2cccc3cnccc23)sc2nc3c(cc12)CN(Cc1ccccc1)CC3,94.8% (inactive)
9,Cc1cccc(NC(=O)[C@@H]2c3ccccc3C(=O)N(c3ccc(Cl)cc3)[C@H]2c2ccc(Cl)cc2)n1,17.7% (inactive)
10,O=C(O)c1ccc(NC(=O)c2ccc(Nc3ccnc(C(F)(F)F)c3)cc2)cc1,99.8% (inactive)
11,Nc1ccc2c(c1)Cc1cc(N)c(Cl)cc1-2,80.4% (inactive)
12,O=C(Nc1cccc2c1C(=O)c1cccc(NC(=O)c3ccc(C(=O)Nc4cccc5c4C(=O)c4cccc(NC(=O)c6ccccc6)c4C5=O)cc3)c1C2=O)c1ccccc1,91.3% (inactive)
13,Cn1cc(-c2nnc(N)nc2-c2c[nH]c3ccc(F)cc23)c2cc(Br)ccc21,-33.4% (active)
14,COc1cccc2c1[C@H](OC)[C@]13O[C@@]1(C2=O)[C@H](O)[C@H](C)[C@@](O)(C(=O)[C@@H]1O[C@H]1C)[C@@H]3O,-40.5% (active)
15,CNC(=O)c1cc(-n2ccc3cc(NC(=O)Nc4ccc(N5CCN(C)CC5)c(C(F)(F)F)c4)ccc32)ccn1,59.7% (inactive)
16,C=C1N(C)c2ccc(Cl)cc2C1(C)C,5.23% (active)
17,COc1ccc(-c2cn(Cc3cc4ccccc4s3)nn2)cc1OCCN1CCCCC1,63.8% (inactive)
18,CCOCC(=O)C(C#N)c1ccc(Cl)c(Cl)c1 (stereo not given),90.9% (inactive)
19,COc1cc(-c2nc(SC(C)C)nc(Nc3ccccc3C)c2C#N)cc(OC)c1OC,111% (inactive)
20,O=C1OC(=O)C2C1C1(Cl)C(Cl)=C(Cl)C2(Cl)C2C(=O)OC(=O)C21 (stereo not given),94.3% (inactive)

row,Compound,growth
1,CCOC(=O)c1cnn2c3ccccc3n(S(=O)(=O)c3ccc(OC)cc3)c12,-12.1% (active)
2,NC1=NC2(CCCC2)N(c2ccc(S(=O)(=O)Nc3nccs3)cc2)C(N)=N1,90.7% (inactive)
3,CCOC(=O)C1CCN(S(=O)(=O)/N=C2/NC(=O)NC2=C(Cl)Cl)CC1,-22.2% (active)
4,COc1ccc(/C=C/c2nc(Nc3ccc(S(=O)(=O)Nc4nc(C)cc(C)n4)cc3)c3ccccc3n2)cc1,24% (inactive)
5,C/C(=C/CCC(C)[C@@H]1CC[C@]2(C)C3=C(CC[C@@]12C)[C@@]1(C)CCC(=O)C(C)(C)[C@@H]1CC3)C(=O)O (stereo not given in full),-60.4% (active)
6,C/C(=N\Nc1cc(C)nc2ccc(Br)cc12)c1ccc([N+](=O)[O-])cc1,51.5% (inactive)
7,COc1ccc(C(=S)N2CCN(c3ccccc3Cl)CC2)cc1OC,92.1% (inactive)
8,NS(=O)(=O)c1ccc(CCn2c(-c3ccc(C(=O)O)cc3)nc(-c3ccccc3)c2-c2ccccc2)cc1,112% (inactive)
9,Cc1cccc2c1O/C(=C\c1ccc([N+](=O)[O-])o1)C2=O,-58.1% (active)
10,CC(=O)OCC1CCCO1 (stereo not given),105% (inactive)
11,CCCCNC(=O)Oc1ccc(/C(=C(\C)c2ccccc2)c2ccc(OCCN(CC)CC)cc2)cc1,70.3% (inactive)
12,NC(=N\N=C/c1ccc(O)cc1)/C(N)=N\N=C/c1ccc(O)cc1,103% (inactive)
13,COc1cc(Nc2ncc(F)c(Nc3ccc4c(n3)N(COP(=O)(O)O)C(=O)C(C)(C)O4)n2)cc(OC)c1OC,6.8% (active)
14,COc1ccc(COC=O)cc1,114% (inactive)
15,O=C(Nc1nc(Cl)nc(Nc2ccc(N3CCOCC3=O)cc2)n1)c1ccc(Cl)s1,68.1% (inactive)
16,CC(=O)N1N=C(c2ccc(Nc3nc(Nc4ccc(F)cc4)nc(Nc4ccc(Cl)cc4)n3)cc2)CC1c1ccc(Cl)cc1 (stereo not given),104% (inactive)
17,COc1cc(-c2nn(-c3ccc(Br)cc3)cc2CO)ccc1O,96.1% (inactive)
18,COc1cc(/C=C/c2cc(O)c(C(C)=O)c(O)c2)cc2c1O[C@]1(C)CC[C@@H](O)C(C)(C)[C@H]1C2,77.6% (inactive)
19,CC(=O)c1ccc(Nc2nc(SCC(C)C)nc(-c3ccccc3)c2C#N)cc1,73.7% (inactive)
20,CCN(CC)CCCC(C)Nc1ccnc2cc(Oc3ccccc3)ccc12 (stereo not given),31.5% (inactive) and 70.2% (inactive)
